We go through 70 compounds from PubChem BioAssay AID624136 (Broad Institute, 2012).

The structures appear in SMILES notation. Screen size: about 17,000 compounds; about 75 (0.4%) were called active. This is one part of a sample in which actives are shown more often than they occur.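 How the source made its calls: active means compounds whose four printed spots each glow above background more than chance allows, each with a p-value under 7%; inactive means the rest.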

The test deals with mutant tumor protein p53 (GST-tagged), Homo sapiens. The test can be described thus: small molecules binding GST-tagged mutant p53 – biochemical, small molecule microarray, anti-GST fluorescence, primary screen (AID 624136).
In the case of `Cc1ccccc1-c1nnc(SCC(=O)Nc2ccc(S(N)(=O)=O)cc2)n1C`, the outcome was inactive.

Take `CC(C)(C)c1cn2c3ccccc3nc2n1CCN1CCOCC1`: the outcome was inactive.

For the compound `CNC[C@H]1Oc2ccc(NS(=O)(=O)c3ccccc3)cc2CC(=O)N([C@H](C)CO)C[C@@H]1C`, the result was inactive.

For `CC(C)NC(=O)Nc1ccc2c(c1)C(=O)N([C@@H](C)CO)C[C@@H](C)[C@H](CN(C)C)OCCCC[C@H](C)O2`, the call was inactive.

In the case of `NC(CC(=O)Nc1ccc(Cl)cc1)C(=O)O` (stereo not given), the call was inactive.

In the case of `C[C@@H]1CN([C@@H](C)CO)C(=O)c2cccc(NC(=O)c3ccncc3)c2O[C@@H]1CN(C)CC1CC1`, the result was inactive.

`C[C@@H]1CN([C@@H](C)CO)C(=O)c2cccc(NS(=O)(=O)c3cn(C)cn3)c2O[C@@H]1CN(C)Cc1ccc(Cl)c(Cl)c1`: the call was inactive.

Take `COc1ccc(CN(C)C[C@H]2Oc3c(NC(=O)C4CCCCC4)cccc3C(=O)N([C@@H](C)CO)C[C@H]2C)cc1`: the call was inactive.

Turning to `CC(=O)Nc1ccc(NC(=O)CN(c2ccc(I)cc2)S(C)(=O)=O)cc1`, the compound was called inactive.

For `CN(CCc1ccccn1)S(=O)(=O)c1ccc2c3c(cccc13)C(=O)N2`, the result was inactive.

`CNC[C@@H]1OCCCC[C@@H](C)Oc2ccc(NS(C)(=O)=O)cc2C(=O)N([C@H](C)CO)C[C@@H]1C`: the compound was called inactive.

Consider `CCN1CCOC(CC(=O)Nc2ccc3c(c2)OCCO3)C1=O` (stereo not given), for which the call was inactive.

With `C[C@@H]1CN([C@H](C)CO)C(=O)c2cc(NC(=O)Cn3cnnn3)ccc2O[C@@H]1CN(C)CC1CC1`, the compound was called inactive.

Take `C[C@@H]1CN([C@@H](C)CO)C(=O)c2cc(NS(=O)(=O)c3ccccc3)ccc2O[C@@H](C)CCCCO[C@@H]1CN(C)S(=O)(=O)c1cccs1`: the compound was classed as inactive.

On to `O=C(Cn1cnc([N+](=O)[O-])n1)Nc1c(Cl)cccc1Cl`, for which the outcome was inactive.

Consider `COc1ccc(CN(C)C[C@H]2Oc3c(NS(=O)(=O)c4ccc(Cl)cc4)cccc3C(=O)N([C@H](C)CO)C[C@H]2C)cc1`, for which the compound was classed as inactive.

On to `Cn1c(COc2ccccc2)nnc1SCc1nc2ccccc2c(=O)[nH]1`, for which the compound was classed as inactive.

On to `Cc1noc(C)c1NC(=O)N(C)C[C@H]1Oc2c(NC(=O)c3nc4ccccc4s3)cccc2C(=O)N([C@@H](C)CO)C[C@@H]1C`, for which the outcome was inactive.

With `COc1ccc(CN(C)C[C@H]2Oc3c(NC(=O)NC4CCCCC4)cccc3C(=O)N([C@@H](C)CO)C[C@@H]2C)cc1`, the call was inactive.

Consider `Cc1noc(C)c1NC(=O)N(C)C[C@@H]1OCCCC[C@@H](C)Oc2ccc(NC(=O)C3CCCCC3)cc2C(=O)N([C@H](C)CO)C[C@@H]1C`, for which the compound was called inactive.

Take `CC1(C)C[C@H](O)C[C@@]2(C)[C@H]1[C@H](O)C=C1COC(=O)[C@@]12O`: the compound was called inactive.

In the case of `Cc1ccc(-c2cn3c4c(sc3n2)CCCC4)cc1`, the compound was classed as inactive.

As to `C[C@H](CO)N1C[C@H](C)[C@@H](CN(C)C)Oc2ccc(NS(=O)(=O)c3cccs3)cc2C1=O`, the compound was classed as inactive.

Take `COC(=O)C1=CO[C@@H](O[C@@H]2O[C@H](CO)[C@@H](O)[C@H](O)[C@H]2O)[C@@H]2[C@@](C)(O)[C@@H](OC(=O)/C=C/c3ccc(OC)c(OC)c3)C[C@]12O`: the result was inactive.

In the case of `C[C@H](CO)N1C[C@H](C)[C@H](CN(C)C)Oc2ccc(NC(=O)Cc3ccccc3)cc2CC1=O`, the compound was classed as inactive.

For `CC(=O)Nc1ccc(NC(=O)CN(c2ccccc2Br)S(C)(=O)=O)cc1`, the compound was classed as inactive.

As to `CC(=O)CC(=O)N1C(=O)N(C)[C@@]2(C)Oc3ccccc3[C@@H]1[C@H]2COC(=O)c1ccccc1`, the call was inactive.

In the case of `Cc1ccc(-c2cc(C(F)(F)F)n3nc(C(=O)NCCN4CCOCC4)c(Cl)c3n2)cc1`, the call was inactive.

Take `C[C@@H]1CCCCO[C@H](CN(C)Cc2ccncc2)[C@H](C)CN([C@H](C)CO)C(=O)c2cc(NC(=O)Nc3ccccc3)ccc2O1`: the compound was classed as inactive.

Regarding `OCCNc1nc(Nc2ccc(Cl)cc2)nc(N2CCCCC2)n1`, the result was inactive.

`Cc1cc(C(=O)Nc2cccc3c2O[C@@H](CN(C)C(=O)Nc2ccc(F)cc2)[C@H](C)CN([C@@H](C)CO)C3=O)n(C)n1`: the compound was classed as inactive.

`C[C@H]1CN([C@@H](C)CO)C(=O)c2cc(NC(=O)Nc3ccccc3)ccc2O[C@@H]1CN(C)C(=O)Nc1ccccc1`: the outcome was inactive.

`Cc1noc(C)c1NC(=O)N(C)C[C@H]1OCc2cn(nn2)CCCC(=O)N([C@@H](C)CO)C[C@H]1C`: the result was inactive.

In the case of `CCc1ccc2c(c1)c1nc3ccccc3nc1n2CC(=O)OC`, the compound was called inactive.

For the compound `C[C@@H]1CCCCO[C@H](CN(C)C(=O)NC2CCCCC2)[C@H](C)CN([C@@H](C)CO)C(=O)c2cc(NC(=O)C3CCCCC3)ccc2O1`, the call was inactive.

Take `Cc1noc(C)c1S(=O)(=O)N(C)C[C@@H]1Oc2ccc(NC(=O)C3CC3)cc2CC(=O)N([C@@H](C)CO)C[C@@H]1C`: the compound was called inactive.

Regarding `COc1cc([C@H](Cc2ccccc2)NC(C)=O)oc(=O)c1`, the call was inactive.

As to `C[C@H]1CN([C@@H](C)CO)C(=O)c2cccc(NC(=O)C3CCOCC3)c2O[C@@H]1CN(C)C(=O)Nc1cccc2ccccc12`, the call was inactive.

Turning to `CC(C)NC(=O)N(C)C[C@@H]1OCCCC[C@@H](C)Oc2ccc(NC(=O)Cc3ccccc3)cc2C(=O)N([C@H](C)CO)C[C@H]1C`, the compound was classed as inactive.

Take `C=C1C[C@@H]2COC(=O)[C@]2(Cc2ccc3ccccc3c2)C1`: the call was inactive.

Take `C[C@@H]1CN([C@@H](C)CO)C(=O)c2cccc(NC(=O)c3ccncc3)c2O[C@H]1CN(C)S(=O)(=O)c1ccc(F)cc1`: the compound was called inactive.

As to `N#Cc1c(-c2ccccc2)cc(-c2ccccc2)nc1SCC(=O)O`, the compound was called inactive.

As to `CC(=O)c1cccc(NC(=O)c2ccc(CNS(=O)(=O)c3ccc(C(C)(C)C)cc3)cc2)c1`, the result was inactive.

`C[C@H](CO)N1C[C@H](C)[C@H](CN(C)C)Oc2ncc(C#Cc3ccc(F)cc3)cc2C1=O`: the outcome was inactive.

With `C=CC(C)(O)CCC1(C)C2=C(C(OC(C)=O)C(OC(C)=O)C1C)C(C)(C)CCC2` (stereo not given), the call was inactive.

With `C[C@@H]1CN([C@H](C)CO)C(=O)c2cccc(NC(=O)Nc3cccc4ccccc34)c2O[C@@H]1CN(C)C(=O)Nc1ccc(F)cc1`, the compound was classed as inactive.

Take `O=C(CCc1nc(-c2ccccc2Cl)no1)Nc1ccccc1[N+](=O)[O-]`: the outcome was inactive.

With `COc1ccc(NC(=O)Nc2cccc3c2O[C@@H](CN(C)S(=O)(=O)c2cn(C)cn2)[C@H](C)CN([C@@H](C)CO)C3=O)cc1`, the outcome was inactive.

On to `O=c1cc(CSc2nnnn2-c2ccccc2)[nH]c(=S)[nH]1`, for which the result was inactive.

On to `C[C@@H]1CN([C@@H](C)CO)C(=O)c2cc(NS(=O)(=O)c3ccccc3)ccc2O[C@@H](C)CCCCO[C@H]1CN(C)S(=O)(=O)c1cccs1`, for which the compound was called inactive.

In the case of `Cc1noc(C)c1NC(=O)N(C)C[C@@H]1Oc2ccc(NC(=O)Nc3ccc(F)cc3)cc2C(=O)N([C@H](C)CO)C[C@@H]1C`, the call was inactive.

As to `O=C1O[C@@H](c2ccccc2)[C@@H](c2ccccc2)N2[C@@H](c3ccccc3OCCO)[C@]3(C(=O)Nc4ccc(C#CC5(O)CCCCCC5)cc43)[C@@H](C(=O)N3CCCCCCC3)[C@H]12`, the compound was called inactive.

As to `CC(=O)N[C@@H](C(=O)O[C@H]1CCC(C)(C)[C@@H]2CCC3=C(COC3=O)[C@@]12C)C(C)C`, the compound was called inactive.

On to `CC(=O)O[C@H]1C[C@@H](OC(C)=O)C(C)(C)C2C[C@@H](O)[C@]3(C)C(CC[C@@]4(C)[C@H](c5ccoc5)OC(=O)C5OC543)[C@]21C` (stereo not given in full), for which the outcome was inactive.

Take `O=C1O[C@H](c2ccccc2)[C@H](c2ccccc2)N2[C@H]1[C@@H](C(=O)N1CCN(c3ncccn3)CC1)[C@]1(C(=O)Nc3ccccc31)[C@H]2c1ccc(OCCO)cc1`: the outcome was inactive.

For `Cc1noc(C)c1NC(=O)N(C)C[C@H]1Oc2ccc(N(C)C)cc2CC(=O)N([C@H](C)CO)C[C@H]1C`, the compound was classed as inactive.

Consider `CC(C)NC(=O)N(C)C[C@@H]1Oc2ccc(NC(=O)C3CC3)cc2C(=O)N([C@@H](C)CO)C[C@H]1C`, for which the call was inactive.

Turning to `COc1ccc(C)cc1NC(=O)CSc1nc(SC)ns1`, the compound was classed as inactive.

As for `C[C@H](CO)N1C[C@H](C)[C@@H](CN(C)Cc2ccc(C(=O)O)cc2)Oc2ccc(NC(=O)Cn3cnnn3)cc2CC1=O`, the result was inactive.

In the case of `C[C@H](CO)N1C[C@H](C)[C@H](CN(C)Cc2ccncc2)Oc2ccc(NC(=O)Cc3cn(C)c4ccccc34)cc2CC1=O`, the compound was classed as inactive.

As for `O=C(C1=C[C@H](c2ccc(C(F)(F)F)cc2)C[C@H](OCc2ccc(CO)cc2)O1)N1CCN(Cc2ccccc2)CC1`, the result was inactive.

With `C[C@@H]1CN([C@H](C)CO)C(=O)CCCn2cc(nn2)CO[C@@H]1CN(C)C(=O)c1ccc2ccn(C)c2c1`, the outcome was inactive.

For the compound `C[C@@H]1CN([C@@H](C)CO)C(=O)Cc2cc(NC(=O)CCN3CCOCC3)ccc2O[C@@H]1CN(C)CC1CC1`, the result was inactive.

For `C[C@H](CO)N1C[C@H](C)[C@@H](CN(C)C(=O)Nc2ccccc2)Oc2ccc(NC(=O)C3CC3)cc2CC1=O`, the call was inactive.

Take `C[C@H]1CN([C@@H](C)CO)C(=O)c2cccc(NS(=O)(=O)c3ccccc3)c2O[C@@H]1CN(C)C(=O)Nc1ccc(C(F)(F)F)cc1`: the compound was classed as inactive.

Turning to `C[C@@H]1CCCCO[C@H](CN(C)C(=O)c2ccccc2)[C@H](C)CN([C@@H](C)CO)C(=O)c2cc(NC(=O)Nc3ccc4c(c3)OCO4)ccc2O1`, the call was inactive.

As for `C[C@H](CO)N1C[C@H](C)[C@@H](CN(C)C(=O)NC2CCCCC2)Oc2ccc(NC(=O)c3ccncc3)cc2CC1=O`, the outcome was inactive.

On to `CC(C)NC(=O)Nc1ccc2c(c1)C(=O)N([C@H](C)CO)C[C@@H](C)[C@@H](CN(C)S(=O)(=O)c1cccs1)OCCCC[C@@H](C)O2`, for which the call was inactive.

For `C[C@@H]1CC[C@]2(C)[C@H](CC[C@@H](O)[C@]2(C)O)[C@@]1(C)CC(=O)c1ccoc1`, the compound was classed as inactive.

`C[C@H]1CN([C@@H](C)CO)C(=O)Cc2cc(NC(=O)Nc3cccc4ccccc34)ccc2O[C@H]1CN(C)CC1CC1`: the call was inactive.
